The structures appear in SMILES notation.

By inhibition is commonly meant the relative decrease from the control value, in per cent.

Holding throughout (type): functional
Test [1] has as its target Solute carrier family 2, facilitated glucose transporter member 1 (Homo sapiens) (UniProt P11166). Put plainly: ST_JUDE_LEISH: Cytotoxicity at 2uM final concentration against transgenic Leishmania Mexicana promastigotes LmGLUT1 that are glucose transport deficient and complemented with the human glucose transporter GLUT1. Activity is measured by DNA content using SYBR green in vitro.

For test [2], the target named is Hexose transporter 1 (Plasmodium falciparum) (UniProt O97467). The experiment in a line: ST_JUDE_LEISH: Cytotoxicity at 2uM final concentration against transgenic Leishmania Mexicana promastigotes LmPfHT that are glucose transport deficient and complemented with the Plasmodium falciparum hexose transporter. Activity is measured by DNA content using SYBR green in vitro.

The target in test [3] is Glucose transporter (Leishmania mexicana) (UniProt O61059). Put plainly: ST_JUDE_LEISH: Cytotoxicity at 2uM final concentration against transgenic Leishmania Mexicana promastigotes LmGT2 that are glucose transport deficient and complemented with the L. Mexicana glucose transporter 2. Activity is measured by DNA content using SYBR green in vitro.

Solute carrier family 2, facilitated glucose transporter member 1 (Homo sapiens), sequence (P11166 whole entry): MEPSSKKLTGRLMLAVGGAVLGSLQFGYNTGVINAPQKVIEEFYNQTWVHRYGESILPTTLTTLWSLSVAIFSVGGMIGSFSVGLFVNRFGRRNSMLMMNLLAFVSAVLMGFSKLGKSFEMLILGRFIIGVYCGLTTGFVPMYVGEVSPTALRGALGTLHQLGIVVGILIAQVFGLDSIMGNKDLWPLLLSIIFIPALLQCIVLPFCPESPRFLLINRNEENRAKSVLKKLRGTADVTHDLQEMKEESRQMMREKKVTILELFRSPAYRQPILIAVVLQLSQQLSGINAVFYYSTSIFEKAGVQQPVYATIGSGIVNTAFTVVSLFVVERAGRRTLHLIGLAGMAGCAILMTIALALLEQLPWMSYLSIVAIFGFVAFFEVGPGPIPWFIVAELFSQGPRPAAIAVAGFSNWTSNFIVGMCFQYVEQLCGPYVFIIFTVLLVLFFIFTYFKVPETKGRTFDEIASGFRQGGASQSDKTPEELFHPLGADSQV

As for `O=C(Cc1c[nH]cn1)Nc1cccc(-c2ccc(-c3nc4cc(F)ccc4[nH]3)cc2)c1`, the inhibition in test [1] came out at 9.26%; in test [2], 10.1%; in test [3], 7.18%.

On to `CCCCCN1CCCC(CNS(=O)(=O)c2ccc(C(=O)Nc3ccc(C(F)(F)F)cc3)cc2)C1` (stereo not drawn), for which the inhibition was -1.01% in test [1], -0.37% in test [2] and -0.42% in test [3].

Regarding `O=C(Nc1ccsc1)Nc1cccc(-c2cccc(-c3nc4cc(C(F)(F)F)ccc4[nH]3)c2)c1`, the figures for the inhibition in test [1], in test [2] and in test [3] were -1.45%, 1.47% and 1.55%, respectively.

Turning to `CC[C@H](C)CNC(=O)c1ccnc(-c2ccc(CN3CCC(N4CCCC4)CC3)cc2)c1`, the inhibition is 1.51% in test [1], 0.38% in test [2] and 0.35% in test [3].

With `Nc1cccc(C=CC(=O)N=c2cc[nH]c3ccccc23)c1`, the inhibition in test [1] is -0.24%; in test [2] it was 0.74%; in test [3], -2.1%.

As to `COc1ccc(S(=O)(=O)NC2CCN(c3ccc(C(F)(F)F)cc3NC(=O)OCC(C)C)CC2)cc1`, the inhibition came out at 0.36% in test [1], 1.75% in test [2] and 2.43% in test [3].

`CCCNCc1c(O)ccc2c(CNCCC)c(O)ccc12`: the inhibition was 0.17% in test [1], -0.89% in test [2] and 0.49% in test [3].

As for `CCC1CN(CCCn2c3ccccc3c3ccccc32)C(CC)CN1` (stereo not drawn), the inhibition was -0.46% in test [1], -0.59% in test [2] and -0.18% in test [3].

With `Cc1noc(C)c1-c1cccc(CNCc2ccc(-c3cccc(-c4nc5ccccc5[nH]4)c3)cc2)c1`, the inhibition in test [1] is -0.68%; in test [2], -1.65%; in test [3] it was -4.01%.

`CCN(CC)CCc1ccc2c(=O)cc(CCc3cccc(F)c3F)n(CC(=O)N(C)Cc3ccc(-c4ccc(C(F)(F)F)cc4)cc3)c2c1`: the inhibition in test [1] was 5.18%; in test [2] it was 5.23%; in test [3], 3.78%.

On to `O=C(NCCCCN1CCC(c2ccc3c(c2O)CCCC3)CC1)c1ccc(-c2ccc(Cl)cc2)cc1`, for which the inhibition is 1.35% in test [1], 1.06% in test [2] and 2.37% in test [3].

Consider `O=C(/C=C/c1ccc(Cl)c(Cl)c1)NCCCCCN1CCC(c2n[nH]c(-c3ccccc3)c2Br)CC1`, for which the inhibition in test [1] was 1.29%; in test [2], -2.38%; in test [3] it was 0.22%.

As for `Brc1ccc(Nc2nc(NCC3CCCO3)c3ccccc3n2)cc1` (stereo not drawn), the inhibition in test [1] turned out to be 24.2%; in test [2] it was 22.3%; in test [3] it was 8.12%.

`Cc1ccc(C(=O)Nc2ccc(Nc3ccnc4cc(-c5nccs5)ccc34)cc2O)cc1`: the inhibition in test [1] was 6.24%; in test [2], 3.22%; in test [3], 1.89%.

With `COc1ccc2ncn(-c3ccc(C(N)=O)c(OCc4ccccc4C(F)(F)F)c3)c2c1`, the inhibition in test [1] is -0.54%; in test [2], -1.32%; in test [3], -3.42%.

For `c1ccc(Oc2ccc(Nc3ccnc4cc(-c5ccc(CN6CCNCC6)o5)ccc34)cc2)nc1`, the inhibition in test [1] came out at 11.2%; in test [2] it was 8.71%; in test [3], 5.3%.

As to `Cc1cccc2nc(-c3ccc(-c4ccc(CNCCNC(=O)c5ccnn5C)cc4)cc3)[nH]c12`, the results for the inhibition in test [1], in test [2] and in test [3] were -0.55%, 1.46% and -2.49%, respectively.

In the case of `Cc1ccc(C)c(NC(=O)CC2C(=O)N(c3ccccc3)C(=S)N2Cc2ccco2)c1` (stereo not drawn), the inhibition came to 4.9% in test [1], 5.73% in test [2] and 5.93% in test [3].

Turning to `COc1cccc(CNC(=O)NC2CCN(c3ccnc(Nc4cc(OC)c(OC)c(OC)c4)n3)C2)c1` (stereo not drawn), the inhibition in test [1] turned out to be 2.39%; in test [2], 1.6%; in test [3], 2.88%.

With `C[C@H](NC(=O)c1cc(-c2ccc(C(C)(C)C)cc2)no1)C(=O)O.C[C@H](NC(=O)c1conc1-c1ccc(C(C)(C)C)cc1)C(=O)O`, the figures for the inhibition in test [1], in test [2] and in test [3] were -0.02%, 0.23% and 1.58%, respectively.

`O=C(NCc1ccc(Cl)c(Cl)c1)c1ccc(-c2nc3ccc(Cl)cc3[nH]2)cc1`: the inhibition is 4.45% in test [1], 9.23% in test [2] and 3.4% in test [3].

Consider `CCOC(=O)N1CCN(CCCNc2c3ccccc3nc3ccccc23)CC1`, for which the inhibition in test [1] was 6.23%; in test [2], 4.08%; in test [3] it was 1.91%.

As to `CCN(CC)CCN(Cc1ccc(-c2ccc(C(F)(F)F)cc2)cc1)C(=O)Cn1c(CCc2cc(F)cc(F)c2)nc(=O)c2ccccc21`, the inhibition worked out at 1% in test [1], 1.07% in test [2] and 1.47% in test [3].

`COC(=O)C(Cc1ccccc1)NC(=O)NC1CCN(c2ccnc(Nc3ccc(F)cc3)n2)C1` (stereo not drawn): the inhibition in test [1] worked out at 1.44%; in test [2] it was 0.86%; in test [3], 3.07%.

`O=C(/C=C/c1ccc2ccccc2c1)NCCCCCN1CCC(c2c[nH]c3ccccc23)CC1`: the inhibition is 3.34% in test [1], 5.66% in test [2] and 0.03% in test [3].

`CC(C)CCn1c(Sc2ccc([N+](=O)[O-])cc2C(F)(F)F)nnc1-c1ccccc1Cl`: the inhibition in test [1] came out at 1.8%; in test [2] it was 1.95%; in test [3] it was 2.26%.

With `O=C(C=Cc1ccc(Cl)c(Cl)c1)NCCCCCN1CCC(CCNS(=O)(=O)c2ccc(Br)cc2)CC1`, the inhibition came to 2.45% in test [1], 1.43% in test [2] and 2.53% in test [3].

As for `CC(C)c1ccc(CN2CCCCC(NC(=O)c3cc(-c4cccc(F)c4)cs3)C2)cc1` (stereo not drawn), the inhibition in test [1] was -2.71%; in test [2], 3%; in test [3], 0.54%.

As to `FC(F)(F)c1ccc2[nH]c(-c3ccc(-c4cccc(CN5CCC(CCN6CCCCC6)CC5)c4)cc3)nc2c1`, the inhibition was found to be 3.12% in test [1], 4.82% in test [2] and 2.53% in test [3].

Consider `COc1ccc2ncc(C#N)c(CCN3C[C@H](CNCc4ccccc4)[C@H](O)C3)c2n1`, for which the inhibition was found to be 3.18% in test [1], 3.76% in test [2] and 2.91% in test [3].

As to `CC(C)CNCc1cccc(-c2cccc(CN(CCCN3CCN(C)CC3)C(=O)CCC3CCCC3)c2)c1`, the inhibition in test [1] worked out at 4.42%; in test [2], 3.07%; in test [3] it was 4.38%.

`CC(=NNC(=N)N)C(=O)Nc1ccc(Cl)c(Cl)c1`: the results for the inhibition in test [1], in test [2] and in test [3] were 1.75%, 1.53% and 2.25%, respectively.

Turning to `COc1ccc2nccc(N3CCC(O)(CCNCc4ccc5c(n4)NC(=O)CS5)CC3)c2n1`, the figures for the inhibition in test [1], in test [2] and in test [3] were 7.13%, 8.14% and 7.92%, respectively.

Turning to `COc1cccc(-c2ccc3c(-c4cccc(S(C)(=O)=O)c4)cnc(N)c3c2)c1`, the figures for the inhibition in test [1], in test [2] and in test [3] were 8.21%, 5.42% and 2.21%, respectively.

In the case of `O=C(c1ccc(-c2ccc(-c3nc4ccccc4[nH]3)s2)cc1)N1CCCCC1CN1CCC(O)C1` (stereo not drawn), the values for the inhibition in test [1], in test [2] and in test [3] were 3.07%, 2.95% and 4.01%, respectively.

For the compound `CN1CCC(NCc2cccc(-c3cccc(-c4nc5cc(C(F)(F)F)ccc5[nH]4)c3)c2)CC1`, the inhibition came out at 2.34% in test [1], 0.79% in test [2] and 1.42% in test [3].

The values above are taken from ChEMBL document CHEMBL3433997, “St. Jude Leishmania screening dataset” (2016).
